{
  "source": "PubChem BioAssay (NCI)",
  "key": {"[1]": {"assay": "NCI Yeast Anticancer Drug Screen. Data for the rad52 strain (AID 147);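 further: 0% = growth of vehicle-treated control cultures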", "conditions": "S. cerevisiae rad52 mutant growth inhibition, stronger effect = higher value", "method_in_brief": "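Yeast strain carrying a DNA damage repair alteration was exposed to test compounds. Growth inhibition was measured relative to vehicle-treated controls.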"}, "[2]": {"assay": "NCI Yeast Anticancer Drug Screen. Data for the wt1 strain (AID 149);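 further: 0% = growth of vehicle-treated wt1 cultures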", "conditions": "S. cerevisiae wt1 strain (SPY 50644) growth inhibition, stronger effect = higher value", "method_in_brief": "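Vehicle-normalised growth inhibition; strain wt1; compound exposure.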"}, "[3]": {"assay": "NCI Yeast Anticancer Drug Screen. Data for the rad50EPP+ strain (AID 151);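 further: 0% = growth of vehicle-treated control cultures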", "conditions": "S. cerevisiae rad50 mutant strain, stronger effect = higher value", "method_in_brief": "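Yeast strain carrying rad50 alteration (rad50EPP+) exposed to compounds; growth inhibition measured relative to vehicle-treated controls.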"}, "[4]": {"assay": "NCI Yeast Anticancer Drug Screen. Data for the mgt1 strain (AID 153)", "conditions": "S. cerevisiae mgt1 mutant growth inhibition, stronger effect = higher value", "method_in_brief": "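Yeast mgt1 strain (DNA repair/cell-cycle alteration panel) exposed to compounds; growth inhibition measured relative to vehicle-treated controls.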"}, "[5]": {"assay": "NCI Yeast Anticancer Drug Screen. Data for the rad50 strain (AID 155);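 further: 0% = growth of vehicle-only cultures of the same strain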", "conditions": "S. cerevisiae rad50 strain growth inhibition, stronger effect = higher value", "method_in_brief": "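A DNA repair-deficient yeast mutant serves as the test organism; compound-induced growth inhibition is calculated against vehicle-treated cells.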"}, "[6]": {"assay": "NCI Yeast Anticancer Drug Screen. Data for the mec2-1 strain (AID 157)", "conditions": "S. cerevisiae mec2-1 strain, stronger effect = higher value", "method_in_brief": "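mec2-1 yeast strain, carrying an alteration in DNA damage repair or cell cycle control, was exposed to compounds; growth inhibition was measured relative to vehicle-treated controls.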"}, "[7]": {"assay": "NCI Yeast Anticancer Drug Screen. Data for the rad14 strain (AID 159);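 further: 0% = growth of vehicle-treated control cultures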", "conditions": "S. cerevisiae rad14 strain growth inhibition, stronger effect = higher value", "method_in_brief": "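Vehicle-treated cultures served as the baseline for growth inhibition of a DNA repair-mutant yeast strain exposed to each compound.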"}, "[8]": {"assay": "NCI Yeast Anticancer Drug Screen. Data for the sgs1 mgt1 strain (AID 161);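 further: 0% = growth of cultures given vehicle only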", "conditions": "S. cerevisiae sgs1 mgt1 strain, stronger effect = higher value", "method_in_brief": "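Compounds are added to genetically altered yeast, and growth is compared with cultures given vehicle alone to give percent inhibition.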"}, "[9]": {"assay": "NCI Yeast Anticancer Drug Screen. Data for the CLN2oe strain (AID 163);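 further: 0% = growth of vehicle-only control cultures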", "conditions": "S. cerevisiae CLN2oe strain, stronger effect = higher value", "method_in_brief": "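Yeast cells carrying a defined cell-cycle control alteration were exposed to test compounds. Growth inhibition was scored against vehicle-treated control cultures.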"}, "[10]": {"assay": "NCI Yeast Anticancer Drug Screen. Data for the cln2 rad14 strain (AID 165);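 further: 0% = growth equal to vehicle treated cultures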", "conditions": "S. cerevisiae cln2 rad14 strain, stronger effect = higher value", "method_in_brief": "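Yeast carrying cln2 and rad14 alterations (cell cycle control and DNA damage repair) were exposed to compounds. Growth inhibition was measured against vehicle-treated controls.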"}, "[11]": {"assay": "NCI Yeast Anticancer Drug Screen. Data for the bub3 strain (AID 167)", "conditions": "S. cerevisiae bub3 mutant strain, stronger effect = higher value", "method_in_brief": "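Inhibition values come from growth of compound-treated mutant yeast normalised to vehicle-treated controls.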"}, "[12]": {"conditions": "at 5.0 µM (retest, dose inferred, filed as 0.5)"}, "[13]": {"conditions": "at 50.0 µM (retest, dose inferred, filed as 5.0)"}},
  "note": "About 79,000 compounds went through this panel and 15% of them were active in at least one assay; those are over-represented in the sample as a whole. A number with no mark means an inactive call. The source made the active and inactive calls. No stated cut-off is given here; in the data, active means growth inhibition above about 70%; inactive means the rest.",
  "data": [
    {"smiles": "C=COC(=O)N[C@H]1CCc2cc(OC)c(OC)c(OC)c2-c2ccc(SC)c(=O)cc21", "values": [
      {"measurement": "growth inhibition", "setting": "[1]; at 1.2 µM", "value": -2, "unit": "%"},
      {"measurement": "growth inhibition", "setting": "[1]; at 3.7 µM", "value": 1, "unit": "%"},
      {"measurement": "growth inhibition", "setting": "[1]; at 11.0 µM", "value": 6, "unit": "%"},
      {"measurement": "growth inhibition", "setting": "[1]; at 33.0 µM", "value": 14, "unit": "%"},
      {"measurement": "growth inhibition", "setting": "[1]; at 100.0 µM", "value": "75% (active)"},
      {"measurement": "growth inhibition", "setting": "[2]; at 1.2 µM", "value": -2, "unit": "%"},
      {"measurement": "growth inhibition", "setting": "[2]; at 3.7 µM", "value": -2, "unit": "%"},
      {"measurement": "growth inhibition", "setting": "[2]; at 11.0 µM", "value": -3, "unit": "%"},
      {"measurement": "growth inhibition", "setting": "[2]; at 33.0 µM", "value": -2, "unit": "%"},
      {"measurement": "growth inhibition", "setting": "[2]; at 100.0 µM", "value": 18, "unit": "%"},
      {"measurement": "growth inhibition", "setting": "[3]; at 1.2 µM", "value": -8, "unit": "%"},
      {"measurement": "growth inhibition", "setting": "[3]; at 3.7 µM", "value": -2, "unit": "%"},
      {"measurement": "growth inhibition", "setting": "[3]; at 11.0 µM", "value": -3, "unit": "%"},
      {"measurement": "growth inhibition", "setting": "[3]; at 33.0 µM", "value": -6, "unit": "%"},
      {"measurement": "growth inhibition", "setting": "[3]; at 100.0 µM", "value": -2, "unit": "%"},
      {"measurement": "growth inhibition", "setting": "[4]; at 1.2 µM", "value": -5, "unit": "%"},
      {"measurement": "growth inhibition", "setting": "[4]; at 3.7 µM", "value": -8, "unit": "%"},
      {"measurement": "growth inhibition", "setting": "[4]; at 11.0 µM", "value": -4, "unit": "%"},
      {"measurement": "growth inhibition", "setting": "[4]; at 33.0 µM", "value": 13, "unit": "%"},
      {"measurement": "growth inhibition", "setting": "[4]; at 100.0 µM", "value": 64, "unit": "%"},
      {"measurement": "growth inhibition", "setting": "[5]; at 1.2 µM", "value": 1, "unit": "%"},
      {"measurement": "growth inhibition", "setting": "[5]; at 3.7 µM", "value": 4, "unit": "%"},
      {"measurement": "growth inhibition", "setting": "[5]; [12]", "value": -6, "unit": "%"},
      {"measurement": "growth inhibition", "setting": "[5]; at 11.0 µM", "value": 10, "unit": "%"},
      {"measurement": "growth inhibition", "setting": "[5]; at 33.0 µM", "value": 20, "unit": "%"},
      {"measurement": "growth inhibition", "setting": "[5]; [13]", "value": 34, "unit": "%"},
      {"measurement": "growth inhibition", "setting": "[5]; at 50.0 µM", "value": 38.5, "unit": "%"},
      {"measurement": "growth inhibition", "setting": "[5]; at 100.0 µM", "value": "88% (active)"},
      {"measurement": "growth inhibition", "setting": "[6]; at 1.2 µM", "value": -5, "unit": "%"},
      {"measurement": "growth inhibition", "setting": "[6]; at 3.7 µM", "value": -4, "unit": "%"},
      {"measurement": "growth inhibition", "setting": "[6]; [12]", "value": -9, "unit": "%"},
      {"measurement": "growth inhibition", "setting": "[6]; at 11.0 µM", "value": -5, "unit": "%"},
      {"measurement": "growth inhibition", "setting": "[6]; at 33.0 µM", "value": 2, "unit": "%"},
      {"measurement": "growth inhibition", "setting": "[6]; [13]", "value": 41, "unit": "%"},
      {"measurement": "growth inhibition", "setting": "[6]; at 50.0 µM", "value": 30.9, "unit": "%"},
      {"measurement": "growth inhibition", "setting": "[6]; at 100.0 µM", "value": "73% (active)"},
      {"measurement": "growth inhibition", "setting": "[7]; at 1.2 µM", "value": -1, "unit": "%"},
      {"measurement": "growth inhibition", "setting": "[7]; at 3.7 µM", "value": -1, "unit": "%"},
      {"measurement": "growth inhibition", "setting": "[7]; at 11.0 µM", "value": 6, "unit": "%"},
      {"measurement": "growth inhibition", "setting": "[7]; at 33.0 µM", "value": 19, "unit": "%"},
      {"measurement": "growth inhibition", "setting": "[7]; at 100.0 µM", "value": "93% (active)"},
      {"measurement": "growth inhibition", "setting": "[8]; [12]", "value": -9, "unit": "%"},
      {"measurement": "growth inhibition", "setting": "[8]; [13]", "value": 42, "unit": "%"},
      {"measurement": "growth inhibition", "setting": "[8]; at 50.0 µM", "value": 38, "unit": "%"},
      {"measurement": "growth inhibition", "setting": "[9]; at 1.2 µM", "value": -4, "unit": "%"},
      {"measurement": "growth inhibition", "setting": "[9]; at 3.7 µM", "value": -2, "unit": "%"},
      {"measurement": "growth inhibition", "setting": "[9]; at 11.0 µM", "value": -12, "unit": "%"},
      {"measurement": "growth inhibition", "setting": "[9]; at 33.0 µM", "value": -10, "unit": "%"},
      {"measurement": "growth inhibition", "setting": "[9]; at 100.0 µM", "value": "80% (active)"},
      {"measurement": "growth inhibition", "setting": "[10]; [12]", "value": 3, "unit": "%"},
      {"measurement": "growth inhibition", "setting": "[10]; [13]", "value": 6, "unit": "%"},
      {"measurement": "growth inhibition", "setting": "[10]; at 50.0 µM", "value": 20.4, "unit": "%"},
      {"measurement": "growth inhibition", "setting": "[11]; at 1.2 µM", "value": -3, "unit": "%"},
      {"measurement": "growth inhibition", "setting": "[11]; at 3.7 µM", "value": -6, "unit": "%"},
      {"measurement": "growth inhibition", "setting": "[11]; [12]", "value": -3, "unit": "%"},
      {"measurement": "growth inhibition", "setting": "[11]; at 11.0 µM", "value": -6, "unit": "%"},
      {"measurement": "growth inhibition", "setting": "[11]; at 33.0 µM", "value": 4, "unit": "%"},
      {"measurement": "growth inhibition", "setting": "[11]; [13]", "value": 67, "unit": "%"},
      {"measurement": "growth inhibition", "setting": "[11]; at 50.0 µM", "value": 34.2, "unit": "%"},
      {"measurement": "growth inhibition", "setting": "[11]; at 100.0 µM", "value": 58, "unit": "%"}
    ]}
  ]
}
